# This is part of a sample that, as a whole, favours compounds with a hit. Of some 83,000 tested, about 20% had one in any assay.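 Results are percent growth after 48 hours of single-concentration exposure. 100 means growth as in untreated cells, lower positive values show inhibition; negative values down to -100 show cell death.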 A number with no mark means an inactive call. Calls of active or inactive are those of the source. How the source made its calls: active means growth percent below 10; inactive means the rest.
# Tests used:
# Test in all cases: NCI-60 one-dose screen, 48 h (100 = growth as untreated, 0 = no growth, -100 = all killed)
# Details in all cases: 10 µM unless noted
# [1] = system: SK-MEL-2 melanoma
# [2] = system: EKVX NSCLC
# [3] = system: SN12C renal
# [4] = system: UO-31 renal
# [5] = system: TK-10 renal
# [6] = system: ACHN renal
# [7] = system: CAKI-1 renal
# [8] = system: A498 renal
# [9] = system: CCRF-CEM leukemia
# [10] = system: SR leukemia
# [11] = system: RPMI-8226 leukemia
# [12] = system: OVCAR-8 ovarian
# [13] = system: OVCAR-5 ovarian
# [14] = system: OVCAR-4 ovarian
# [15] = system: SK-OV-3 ovarian
# [16] = system: IGROV1 ovarian
# [17] = system: OVCAR-3 ovarian
# [18] = system: HS 578T breast
# [19] = system: NCI/ADR-RES ovarian
# [20] = system: MOLT-4 leukemia
Structure (SMILES),growth [1],growth [2],growth [3],growth [4],growth [5],growth [6],growth [7],growth [8],growth [9],growth [10],growth [11],growth [12],growth [13],growth [14],growth [15],growth [16],growth [17],growth [18],growth [19],growth [20]
NC(N)=Nc1ccc(Nc2cccc(Nc3ccc(Cl)c(C(F)(F)F)c3)c2)cn1,53.7%,43.1%,13.3%,82.3%,98%,78.1%,41.6%,58.8%,5.61% (active),-31.7% (active),13%,44.7%,73.8%,45.4%,77.6%,33.4%,-30.7% (active),28.4%,87.5%,
COc1cc(OC)c(/C=C/S(=O)(=O)Cc2ccc(OC)c(NC(=O)CCC(=O)NO)c2)c(OC)c1,46.6%,36.1%,22.7%,34.1%,64.4%,28.1%,25.3%,-20.8% (active),11.5%,14.2%,16.9%,17.2%,33.9%,45.3%,32.6%,13.4%,6.69% (active),16.2%,10.2%,
COc1cc(OC)cc(C(=O)Nc2cccc(C#Cc3cccc4[nH]nc(N)c34)c2)c1,-24.2% (active),61.1%,30.4%,32.2%,54.3%,35.4%,24.5%,-19.2% (active),13%,16.6%,18.6%,31.2%,39.5%,53.9%,39.1%,20.4%,12.2%,-21.9% (active),,
COc1cc2nc(Cl)nc(Nc3cccc(C4=Nc5c(N)nc(N)nc5NC(c5ccc6c(c5)OCO6)C4)c3)c2cc1OC (configuration not stated),85.2%,86.1%,78.6%,86%,113%,94%,82.8%,105%,26.8%,,41.7%,68.2%,112%,97%,112%,77.6%,63.5%,82.7%,93.1%,27%
CN(C)CCCOc1ccc2c(c1)CN(C(=O)c1cc(C(=O)N3Cc4cccc(F)c4C3)ccc1O)C2,117%,103%,99.4%,95.3%,122%,106%,95.8%,97.1%,98.1%,,98.9%,101%,108%,99%,112%,113%,,92.9%,107%,97.5%
COc1c(N2CC3CCCNC3C2)c(F)cc2c(=O)c(C(=O)N/N=C/c3ccc(N(C)C)cc3)cn(C3CC3)c12 (configuration not stated),114%,86.2%,65.5%,59.1%,122%,46.8%,90.3%,113%,29.6%,,62.9%,87.3%,95.7%,90%,114%,58.9%,51.2%,95.8%,81.6%,29.5%
CCN(CC)c1ccc(NC2=C(Cl)C(=O)c3nc(C)ccc3C2=O)cc1,84.9%,-5.94% (active),64%,-60% (active),164%,-61.2% (active),51.7%,104%,0.0595% (active),7.24% (active),2.6% (active),-12.2% (active),108%,-97% (active),112%,-52.2% (active),-29.6% (active),65.4%,51.2%,
Cc1nc2ncc(-c3ccc4ncnc(NCc5ccccc5)c4c3)cc2[nH]1,74%,25.3%,32.3%,45.4%,22.6%,64.9%,19.3%,-18.2% (active),68.5%,78.3%,75.5%,76.9%,42.6%,48%,52.5%,16.8%,39.2%,29.2%,104%,
NC(=O)c1c(NC(=O)c2ccccc2C(F)(F)F)sc2c1CCC(=O)C2,45.5%,24.3%,40.3%,-7.49% (active),28.1%,8.24% (active),-2.3% (active),85.9%,16.3%,27.2%,-1.93% (active),17.3%,27%,9.19% (active),105%,31.2%,12.3%,32.5%,14.9%,
O=S(=O)(NCCNc1nccc(-n2cnc3ccccc32)n1)c1ccc(Cl)cc1,109%,92.2%,96.6%,81.6%,101%,96.4%,87.4%,84.8%,103%,96.3%,99.4%,102%,91.7%,95.2%,112%,98.2%,106%,88.1%,97.8%,
CCNC(=O)N1CCc2cc(OC)c(OCCc3ccc(OC)c(N)c3)cc2C1c1ccc(C)cc1C (configuration not stated),4.33% (active),44%,22.6%,30.4%,56.1%,27.6%,22.9%,-5% (active),34.5%,,20.1%,24.4%,33.5%,57.6%,52.8%,21.4%,,,17.9%,29.3%
COc1ccc2[nH]cc(/C=N/Nc3nc4ccccc4s3)c2c1,80.5%,50%,69.6%,37.4%,103%,63.9%,41.3%,63.4%,47.3%,,47.2%,67.1%,73.2%,67.2%,65.7%,29.8%,,60.6%,66%,35.9%
CC[C@@H](CO)Nc1ccc2ncc(C#Cc3cncc(C(=O)Nc4ccc(CN5CCN(C)CC5)c(C(F)(F)F)c4)c3)n2n1,-93.2% (active),-9.99% (active),-55.4% (active),-85.9% (active),-53.5% (active),-91.4% (active),-82.8% (active),-98.8% (active),7.24% (active),,-34.5% (active),-57.6% (active),-14% (active),-44.1% (active),-40% (active),-25.4% (active),,-41.5% (active),55.1%,3.44% (active)
Clc1nc2ccccc2nc1-c1nnc(C2CCCCC2)o1,102%,98.8%,101%,92.7%,105%,99.2%,89.5%,89.3%,84.9%,,95.4%,101%,107%,98%,102%,101%,,92.8%,107%,109%
O=c1[nH]c(Sc2sc3ccc(Cl)cc3c2CBr)nc(=S)[nH]1,7.23% (active),40.2%,41.8%,19.9%,46.2%,26.7%,13.7%,5.73% (active),18%,7.03% (active),24.2%,41.2%,49.3%,40.7%,18.4%,4.63% (active),56%,19.3%,65.3%,
COc1ccc2c(c1)Oc1nc(N)c(C#N)c(N)c1C2Sc1ccc(C)cc1 (configuration not stated),-36.4% (active),19.3%,0.951% (active),-81.6% (active),-23.4% (active),-96.9% (active),-7.52% (active),33.4%,-16.1% (active),0.429% (active),-19% (active),12.7%,15.9%,15.1%,86.4%,-76.5% (active),-77.1% (active),14.8%,5.39% (active),
